Screening results (PubChem)
ZTA counter: counter-screen for EBNA-1 inhibitors: inhibitors of Epstein-Barr virus ZTA. P03206. inhibition, % at 11 µM. ZTA-DNA binding, fluorescence polarization. 0.15% of 320,000 active; in the data active means inhibition above about 33%
rCAG binder: binds r(CAG) RNA repeats. r(CAG) RNA repeat, TO-PRO-1 dye displacement fluorescence. inhibition, % at 3 µM. 1.3% of 370,000 active. AID 651821;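 active means inhibition above the plate cutoff, the mean of all test compounds on that plate plus 3 SD, cut at about 35% in these data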;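 further: 0% = DMSO alone and 100% = 100 µM mitoxantrone as full dye displacement; higher means more dye released from RNA so lower well fluorescence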
PAFAH1B3 FP inh: blocks human PAF acetylhydrolase 1B catalytic subunit 3; recombinant PAFAH1B3, FP-rhodamine probe, fluorescence polarization; Q15102; 0.28% of 340,000 active; inhibition, % at 3.39 µM; AID 492972;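 active means inhibition above the screen-wide average of all tested compounds plus 3 SD, cut at about 25% in these data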;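 further: 0% = enzyme with DMSO only and 100% = wells lacking PAFAH1B3 protein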
Target sequence (Q15102 whole entry, looked up): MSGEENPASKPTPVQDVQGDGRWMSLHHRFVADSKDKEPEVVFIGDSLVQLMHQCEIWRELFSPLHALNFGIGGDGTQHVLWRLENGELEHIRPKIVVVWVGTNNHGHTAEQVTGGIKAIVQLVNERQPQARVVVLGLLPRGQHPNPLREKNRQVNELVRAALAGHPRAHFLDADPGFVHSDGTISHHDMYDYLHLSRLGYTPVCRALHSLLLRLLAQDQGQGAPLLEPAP
PAFAH2 inh: inhibitors of human PAFAH2; Q99487; recombinant PAFAH2, FP-rhodamine activity probe, fluorescence polarization; inhibition, % at 3.39 µM; 0.99% of 340,000 active; AID 492956;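 active means inhibition above the mean over all tested compounds plus 3 SD, cut at about 30% in these data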;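 further: inhibitors block probe labeling of enzyme so polarization drops; 0% = enzyme with DMSO and 100% = wells lacking PAFAH2 protein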
EBNA-1 inhibitor: blocks EBNA-1 binding to DNA | EBNA-1 DNA binding, fluorescence polarization | inhibition, % at 14.8 µM | 0.34% of 300,000 active | AID 1950; in the data active means inhibition above about 28%
PAFAH1B2 FP inh: inhibitors of human PAFAH1B2; inhibition, % at 3.39 µM; P68402; 1.2% of 340,000 active; AID 492953; recombinant PAFAH1B2, FP-rhodamine activity probe, fluorescence polarization;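 active means inhibition above the mean of all tested compounds plus 3 SD, cut at about 24% in these data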;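 further: 0% = enzyme with DMSO and 100% = wells lacking PAFAH1B2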
Target sequence (P68402 whole entry, looked up): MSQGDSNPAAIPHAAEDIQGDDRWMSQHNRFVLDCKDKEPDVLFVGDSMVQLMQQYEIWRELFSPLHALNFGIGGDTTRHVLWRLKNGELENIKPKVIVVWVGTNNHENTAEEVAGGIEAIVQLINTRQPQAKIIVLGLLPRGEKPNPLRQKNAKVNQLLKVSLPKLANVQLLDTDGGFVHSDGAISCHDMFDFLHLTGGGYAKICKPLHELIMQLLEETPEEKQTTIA
PAFAH2 FP conf: PAFAH2 (human) inhibition, confirmed; shares compounds with PAFAH2 inh; recombinant PAFAH2, FP-rhodamine activity probe, fluorescence polarization; inhibition, % at 3.39 µM; 65% of 2,300 active;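 active means mean inhibition over three repeats above a set limit taken from the earlier primary screen, cut at about 30% in these data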;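 further: inhibitor blocks binding of rhodamine activity probe so polarization falls; 0% = enzyme with DMSO and 100% = wells lacking PAFAH2 protein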
* = called active by the depositor; . = no result shown. Sampled rows, rich in hits. Any-hit rate of the full collection: about 2.9%.

SMILES	ZTA counter	rCAG binder	PAFAH1B3 FP inh	PAFAH2 inh	EBNA-1 inhibitor	PAFAH1B2 FP inh	PAFAH2 FP conf
CCOc1ccc2oc(C(=O)OCC(=O)NC3CCCC3)c(C)c2c1	-13	3	1	55*	.	3	32*
O=C1CCC/C=C\C[C@@H](CC(=O)N(CCO)Cc2ccccc2)C(=O)N[C@H](c2ccccc2)CO1	.	-9	7	66*	.	7	56*
COc1ccc2c(c1)CCCN2C(=O)C1CCCN(S(=O)(=O)c2cc(OC)ccc2OC)C1 (stereo unspecified)	.	2	.	.	.	.	.
O=C(COC(=O)/C=C/c1ccccc1)NCc1ccccc1Cl	-19	-4	14	71*	-5	1	70*
O=C(OCC(=O)N1CCOCC1)c1ccc2c(c1)OCCO2	-3	4	2	3	-4	-2	.
COc1ccc(C(=O)OCCN=C2NS(=O)(=O)c3ccccc32)cc1OC	-16	8	14	43*	-1	0	23
CN(C)CC(c1ccc(O)cc1)C1(O)CCCCC1 (stereo unspecified)	.	2	.	.	.	.	.
O=C(c1cccc(NS(=O)(=O)c2ccccc2)c1)N1CCN(c2ccccc2)CC1	4	2	6	5	-6	14	.
CCOC(=O)[C@@H]1CSCCS(=O)(=O)N1Cc1ccc(C(F)(F)F)cc1	.	1	.	.	.	.	.
O=C(COC(=O)c1c(Cl)cccc1Cl)NCC1CCCO1 (stereo unspecified)	10	-4	0	2	-14	-1	.
O=C1CSC(c2cccnc2)N1c1ccc(Cl)cc1 (stereo unspecified)	4	0	6	-5	-4	-3	.
Nc1ccc(C(=O)OCC(=O)NC(=O)c2ccccc2)cc1[N+](=O)[O-]	8	3	5	38*	-2	-3	22
COc1ccccc1/C=C/C(=O)OCC(=O)Nc1c(F)cccc1F	-6	-7	3	53*	2	-2	63*
COc1ccc(Br)c(C(=O)OCC(=O)NC2CCCCCC2)c1	8	-2	7	77*	.	0	60*
O=C(C(=O)N1CCN(C(=O)OCc2ccccc2)CC1)c1cccnc1	.	0	.	.	.	.	.
CN(C(=O)COC(=O)c1ccc(Cl)c(S(=O)(=O)N2CCCCC2)c1)C1(C#N)CCCCC1	3	3	3	30*	.	1	15
CCOC(=O)COc1c(/C=N\OC)cc(Cl)cc1OC	2	-1	-3	2	0	-1	.
O=C(COc1ccc(Cl)cc1)OCC(=O)N1CCCC1	-8	0	10	37*	6	5	21
CCN(CC)c1ccc(C(=O)OCC(=O)Nc2sccc2C#N)cc1	1	4	-6	47*	2	-3	54*
COc1ccc(NC(=O)CN(C)C(=O)C23CC4CC(CC(C4)C2)C3)cc1	-9	-9	3	-3	-3	8	.
CN(Cc1ccco1)S(=O)(=O)c1ccc2c(c1)CCN2C(=O)CC(C)(C)C	.	5	.	.	.	.	.
N[C@@H](Cc1cc(I)c(O)c(I)c1)C(=O)O	-2	21	17	54*	0	15	9
CCC1COCCS(=O)(=O)N1Cc1ccccc1F (stereo unspecified)	-6	-2	2	-6	8	-1	.
O=c1[nH]c(S)c(/C=C2\C=Nc3ccccc32)s1	4	11	.	.	-7	.	.
O=C(COC(=O)c1ccc(Cl)cc1)NCC1CCCCC1	.	-1	9	59*	.	8	60*
SMILES	ZTA counter	rCAG binder	PAFAH1B3 FP inh	PAFAH2 inh	EBNA-1 inhibitor	PAFAH1B2 FP inh	PAFAH2 FP conf
CCCCn1c(O)c(N=NC(=O)c2ccccc2NS(=O)(=O)c2cccs2)c2ccccc21	16	18	15	13	5	10	.
N/C(=N\OC(=O)c1ccc2c(c1)OCO2)c1ccc(Cl)cc1	3	3	9	33*	12	-4	30*
O=C(CCCN1C(=O)/C(=C\c2ccccc2)SC1=S)Nc1ccc(C(=O)O)cc1	5	3	0	1	8	7	.
COc1cc(NS(=O)(=O)c2ccc(NC(=S)NC(=O)/C=C/c3ccc(OC)c(OC)c3)cc2)ncn1	3	8	9	-6	4	1	.
C/C(=N\NC(=O)c1cc(C)nc2ccccc12)c1ccco1	-10	3	9	5	2	0	.
Cc1nc2nc3c(c(=O)n2[nH]1)CCC3	-5	0	0	2	7	1	.
C#CCOCCOCCOCCNc1nc(N2CCN(C(=O)CCCCCCCCCCNC(=O)Cn3cc(CCCCCN)nn3)CC2)nc(N2CCN(C(=O)CCCCCCCCCCNC(=O)[C@@H]([C@H](C)O)n3cc(C)nn3)CC2)n1	30	.	-1	1	11	0	.
CC(NC(=O)COC(=O)/C=C/c1ccco1)c1ccccc1 (stereo unspecified)	6	1	1	49*	-14	6	38*
COC(=O)[C@]12C[C@H](CC(=O)N3CCN(C(=O)c4ccco4)CC3)C(=O)N(Cc3ccc(Cl)cc3Cl)C1=C[C@H](C(C)(C)C)O[C@@H]2C	.	10	.	.	.	.	.
COc1cc(NC(=O)Cc2cccc3ccccc23)c(C(=O)O)cc1OC	11	18	16	60*	7	7	40*
O=C(COC(=O)/C=C/c1cccc(F)c1)NC1CC1	.	2	3	34*	.	0	18
CC1CN(S(=O)(=O)c2cccc(C(=O)Nc3ccc4c(c3)CCC4)c2)CC(C)O1 (stereo unspecified)	4	-1	-2	1	-5	1	.
CN(C)c1cccc(C(=O)OCC(=O)NC2CCCC2)c1	15	-1	7	77*	-8	5	78*
COc1ccccc1NS(=O)(=O)c1ccc(O)c(C(=O)OCC(=O)N2c3ccccc3CC2C)c1 (stereo unspecified)	-8	15	4	57*	-9	14	47*
COCC(=O)Nc1ccc2c(c1)[C@H]1C[C@@H](CC(=O)NCC3CC3)O[C@H](CO)[C@H]1O2	.	2	.	.	.	.	.
C=CCNC(=O)c1onc(CSc2ccccc2CC)c1C(=O)O	18	14	3	49*	8	11	36*
O=c1c2c(nc3nc(Cc4ccccc4)[nH]n13)CCC2	9	-2	7	67*	2	-3	59*
COc1ccc(OC)c(/C=C/C(=O)OCC(=O)NC2CCCCCCC2)c1	9	-1	5	90*	.	8	86*
Cc1ccc(NC(=O)COC(=O)/C=C/c2ccco2)cc1S(=O)(=O)N(C)C	-14	8	2	70*	-13	0	77*
O=C(Nc1nnc(-c2ccc3c(c2)CCCC3)o1)c1c(F)cccc1F	-6	25	-1	-1	-4	6	.
O=c1oc2ccc(Br)cc2cc1S(=O)(=O)c1ccc(F)cc1	11	.	-1	80*	3	11	63*
COc1ccccc1NS(=O)(=O)c1ccc(C(=O)Nc2ncccc2O)cc1	10	.	3	55*	.	6	46*
Cc1ccc(CSc2nnc(-c3cc(-c4ccc(F)cc4)n[nH]3)n2N)cc1	.	5	.	.	.	.	.
COC(=O)c1ccc(COc2ccccc2/C=C(\C#N)C(=O)Nc2ccc(C)cc2)cc1	-2	-2	-33	-33	-3	-23	.
